Drawing on PubChem BioAssay AID2322 (Broad Institute, 2010), this text covers inhibition for 49 compounds.

Among all 27,000 compounds or so, about 120 (0.44%) were called active. The sample holds actives, similar compounds and a random draw of the others, so the mix is not that of the screen. Cut-off read from the data, not from the text of the source: active = inhibition above about 20%; inconclusive = no clear call, values can overlap the other calls; inactive = below that.

The target in the experiment is Serine/threonine-protein kinase 33 (Homo sapiens) (UniProt Q9BYT3). The experiment can be described thus: STK33 kinase inhibitors, primary screen, biochemical, luminescence, ADP-Glo, MBP substrate (AID 2322). Particulars: at 12.5 µM, hits give high values. A general note: ADP-Glo turns the ADP formed in a reaction into a luminescent signal.
Chain of Serine/threonine-protein kinase 33 (Homo sapiens) (Q9BYT3 whole entry, looked up): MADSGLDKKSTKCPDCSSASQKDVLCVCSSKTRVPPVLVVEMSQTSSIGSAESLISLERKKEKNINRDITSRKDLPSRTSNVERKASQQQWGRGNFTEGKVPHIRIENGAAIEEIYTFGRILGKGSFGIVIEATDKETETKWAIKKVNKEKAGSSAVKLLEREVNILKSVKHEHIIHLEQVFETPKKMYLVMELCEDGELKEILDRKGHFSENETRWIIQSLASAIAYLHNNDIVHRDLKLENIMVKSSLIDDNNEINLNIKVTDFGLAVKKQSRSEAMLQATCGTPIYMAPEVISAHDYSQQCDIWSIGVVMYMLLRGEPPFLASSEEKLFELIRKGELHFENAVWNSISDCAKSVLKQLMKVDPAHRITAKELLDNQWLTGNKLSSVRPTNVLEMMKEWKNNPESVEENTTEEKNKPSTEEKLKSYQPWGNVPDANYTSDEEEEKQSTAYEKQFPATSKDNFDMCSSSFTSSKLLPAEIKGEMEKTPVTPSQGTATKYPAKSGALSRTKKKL
The inhibition is the drop in the measured response relative to a control, in per cent. `COc1cc(OC)c(NC(=O)CSc2nnc(-c3ccncc3)n2-c2ccccc2)cc1Cl`: the inhibition was -1.55% (inactive). On to `CC(=O)OC[C@H]1O[C@@H](Oc2c(-c3ccc(O)c(O)c3)oc3cc(O)cc(O)c3c2=O)[C@H](O)[C@@H](O)[C@@H]1O`, for which the inhibition is 6.14% (inactive). Next, `COc1ccc(OC)c(NC(=O)Cn2cc(C(=O)C3CC3)c3ccccc32)c1`: -2.72% (inactive); `CC(C)=CCCC(C)(O)C(O)Cc1cc(C(=O)O)cc(CC=C(C)C)c1O` (centres undefined): -4.79% (inactive); `Cc1nnc(SCC(=O)Nc2cc(C(F)(F)F)ccc2Cl)s1`: 3.42% (inactive).

As for `COc1ccc(Cl)cc1N(CC(=O)Nc1ccc(Br)c(Cl)c1)S(C)(=O)=O`, the inhibition was 1.17% (inactive). To `O=C(CC(NC1CCCC1)C(=O)O)Nc1cccc(Cl)c1` (centres undefined) belongs -4.61% (inactive). To `O=c1[nH]nc(-c2ccc(NCc3cccnc3)c([N+](=O)[O-])c2)c2ccccc12` belongs 0.832% (inactive); to `C[C@H](CO)N1C[C@H](C)[C@H](CN(C)S(=O)(=O)c2ccc(Cl)cc2)Oc2ccc(NC(=O)C3CCCCC3)cc2C1=O`, 5.34% (inactive); to `CC(C)(C)c1ccc(OCC(=O)NCc2ccccn2)c(Br)c1`, -6.11% (inactive). Next, `c1ccc(Cn2c3ccccc3c3nnc(SCc4ccc5nonc5c4)nc32)cc1`: 2.04% (inactive); `CCN(CC)C(=O)c1ccc(O)c(OC)c1`: 1.6% (inactive); `CS(=O)(=O)N(CC(=O)Nc1ccc2ccccc2c1)c1cc(Cl)c(Cl)cc1Cl`: 0.303% (inactive).

In the case of `O=C(NCc1ccccn1)c1ccccc1C(=O)c1ccccc1`, the inhibition was -3.58% (inactive).

Take `CCOc1ccccc1NC(=O)C1C(C(=O)O)C2C=CC1C21CC1` (centres undefined): the inhibition was -4.9% (inactive). Next, `Cc1nnc2sc(-c3cccc(NC(=O)C(C)Oc4ccc(Cl)cc4Cl)c3)nn12` (centres undefined): 1.75% (inactive). In the case of `C[C@H]1CN([C@@H](C)CO)C(=O)c2cc(NC(=O)CCN3CCOCC3)ccc2O[C@@H]1CN(C)C(=O)Nc1ccc(C(F)(F)F)cc1`, the inhibition is -0.787% (inactive). Take `C[C@H](CO)N1C[C@H](C)[C@H](CN(C)S(C)(=O)=O)Oc2ncc(C#CCN(C)C)cc2C1=O`: the inhibition was 3.31% (inactive).

`COc1ccc(-c2nnc(SCC(=O)O)n2-c2ccccc2)cc1OC`: the inhibition was 0.684% (inactive). To `O=C(CSc1nc2ccc(NC(=O)c3ccccc3Cl)cc2s1)Nc1ccc(F)cc1` belongs 0.13% (inactive). Regarding `Cc1ccc(S(=O)(=O)N(C)CC(=O)Nc2cccc(F)c2)cc1`, the inhibition is -1.04% (inactive). Turning to `C=CCn1c2ccccc2c2nnc(SCC(=O)N3c4ccccc4Sc4ccccc43)nc21`, the inhibition was -0.993% (inactive). For the compound `CCOC(=O)c1c(NC(=O)C2(C)Cc3ccccc3C(=O)O2)sc2c1CCCC2` (centres undefined), the inhibition is 0.582% (inactive). `C[C@H](CO)N1C[C@H](C)[C@H](CN(C)C)Oc2ncc(/C=C/c3ccccc3)cc2C1=O`: the inhibition is -3.66% (inactive). To `Cc1noc(C)c1S(=O)(=O)Nc1ccc2c(c1)CC(=O)N([C@H](C)CO)C[C@@H](C)[C@@H](CN(C)Cc1ccc(C(=O)O)cc1)O2` belongs 0.587% (inactive); to `COC(=O)c1ccc(NC(=O)CSc2nc(-c3ccccc3)c(-c3ccccc3)[nH]2)cc1`, 0.633% (inactive); to `O=C(NCc1ccco1)c1ccc2c(c1)C(=O)N(Cc1cccnc1)C2=O`, -0.956% (inactive). `CN(CC(=O)Nc1ccc(C#N)cc1)S(=O)(=O)c1ccc(Cl)cc1`: the inhibition is 4.42% (inactive). To `COc1cccc(NC(=O)N(C)C[C@@H]2OCc3cn(nn3)CCCC(=O)N([C@@H](C)CO)C[C@H]2C)c1` belongs -4.73% (inactive); to `NCCCC[C@@H]1NC(=O)[C@@H]2C[C@H](C(=O)NCc3ccc(F)cc3)[C@H](c3ccc(O)cc3)N2C1=O`, -1.29% (inactive); to `C[C@H](CO)N1C[C@H](C)[C@H](CN(C)S(=O)(=O)c2ccccc2)Oc2ccc(NC(=O)Cn3cnnn3)cc2C1=O`, 1.24% (inactive). To `O=C(CN1CCCC1)Nc1sc2c(c1C(=O)Nc1ccccc1)CCCC2` belongs -1.02% (inactive); to `CC1(C)CC[C@]2(C(=O)O)CC[C@]3(C)C(=CCC4[C@@]5(C)CC[C@H](OC6O[C@H](CO)[C@@H](O)[C@H](O[C@@H]7O[C@H](CO)[C@@H](O)[C@H](O)[C@H]7O)[C@H]6O)C(C)(C)C5CC[C@]43C)[C@@H]2C1` (some centres undefined), -3.3% (inactive); to `O=C(c1ccc(NCc2cccnc2)c([N+](=O)[O-])c1)N1CCCCC1`, 2.99% (inactive). To `O=C(O)CCCC(=O)Nc1ccc(F)cc1` belongs -2.71% (inactive); to `O=C(Oc1ccccc1)c1cccc(COC(=O)c2cc3ccccc3oc2=O)c1`, -1.52% (inactive); to `COc1cc(-c2nc3ccccc3s2)ccc1OCC(=O)Nc1ccc(C)cc1`, 1.24% (inactive). As for `O=C(CSc1nc2c(c(C(F)(F)F)n1)CCCC2)N1c2ccccc2Sc2ccccc21`, the inhibition is 2.75% (inactive). Next, `CCn1c(SCC(=O)c2ccc(OC)cc2)nnc1-c1ccc(Cl)cc1Cl`: -3.02% (inactive); `O=C1c2c(O)cc(O)cc2O[C@@H](c2ccc(O)cc2)[C@@H]1c1c(O)cc(O)c2c(=O)cc(-c3ccc(O)cc3)oc12`: 6.09% (inactive); `C[C@H]1CN([C@@H](C)CO)C(=O)CCCn2nncc2CO[C@H]1CN(C)Cc1ccc2c(c1)OCO2`: 5.15% (inactive). To `O=[N+]([O-])c1ccccc1-c1ccc(CN2CCN3CCCC3C2C2CCCCC2)o1` (centres undefined) belongs -1.45% (inactive). To `O=[N+]([O-])c1ccc(NCCNCc2cccnc2)cc1` belongs 0.298% (inactive); to `COC(=O)c1c(-c2cccnc2)csc1NC(=O)c1cc(-c2ccc(C)o2)nc2ccccc12`, 9.69% (inactive). Turning to `COc1cc(OC)c(C2=NOC(C(=O)Nc3cccnc3)C2)cc1Cl` (centres undefined), the inhibition was -2.64% (inactive).

For the compound `Nc1ccc2c3c(cccc13)C(=O)NC2=O`, the inhibition is 28.5% (active). `Cc1ccc(S(=O)(=O)N(C)C[C@@H]2Oc3ccc(NC(=O)Nc4ccc(F)cc4)cc3C(=O)N([C@H](C)CO)C[C@@H]2C)cc1`: the inhibition was -2.65% (inactive). To `CCc1cc(C(=O)OC)c(NC(=S)Nc2ccc(OC)cc2[N+](=O)[O-])s1` belongs 2.32% (inactive); to `Cc1ccc2nc(-c3ccc(Cl)c(NC(=O)COc4ccc(Br)cc4)c3)oc2c1`, 0.49% (inactive).
